A selection: hits, their analogues and other compounds. The true share with any hit is near 4%.
DENV2 CPE: inhibitors of DENV2 cytopathic effect. CPE inhibition, % at 9.99 µM. AID 651640. DENV2-infected cells, cytopathic effect rescue, plate reader. hit rate 1.7% among 350,000; in the data active = CPE inhibition above about 20%, passing the limit was not always enough; inconclusive = no clear call, values can overlap the other calls; tested in BHK-21 cells;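 also: 0% = median of neutral control wells and 100% = median of positive control wells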
AF4-AF9 inh: blocks AF4 peptide binding to human AF9; P42568; AlphaScreen, biotin-AF4 peptide binding to FLAG-AF9; inhibition, % at 10 µM; hit rate 0.47% among 350,000; AID 651704;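 active = every replicate reaching a set inhibition limit, whatever the replicate mean, cut at about 25% in these data; inconclusive = mean inhibition reaches that limit but some replicates miss it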;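 also: 0% = plate neutral control median and 100% = total signal loss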
RAD52 inh: blocks human RAD52 DNA annealing | recombinant RAD52 DNA annealing, FRET fluorescence | inhibition, % at 18.7 µM | hit rate 0.46% among 360,000 | AID 651710;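 active = every replicate showing at least 50% inhibition; inconclusive = mean inhibition at least 50% but not in every replicate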
Target sequence (P43351 whole entry, looked up): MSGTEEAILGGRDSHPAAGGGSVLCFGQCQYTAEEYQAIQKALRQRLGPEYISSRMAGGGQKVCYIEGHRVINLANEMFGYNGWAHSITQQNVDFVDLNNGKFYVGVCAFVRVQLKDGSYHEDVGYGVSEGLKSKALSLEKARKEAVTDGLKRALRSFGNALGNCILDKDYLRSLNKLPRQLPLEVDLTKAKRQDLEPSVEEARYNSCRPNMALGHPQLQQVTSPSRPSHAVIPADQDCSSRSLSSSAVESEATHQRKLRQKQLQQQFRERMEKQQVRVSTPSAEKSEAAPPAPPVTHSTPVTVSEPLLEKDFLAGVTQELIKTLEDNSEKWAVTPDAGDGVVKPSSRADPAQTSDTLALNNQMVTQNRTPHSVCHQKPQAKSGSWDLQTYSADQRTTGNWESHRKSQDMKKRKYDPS
ERAP1 HTS inh: blocks human ERAP1 aminopeptidase activity; recombinant ERAP1, Leu-AMC fluorescence, 60 min; AID 652197; Q9NZ08; hit rate 0.15% among 340,000; inhibition, % at 10.7 µM;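 active = mean replicate inhibition of at least 30%, or all replicates individually reaching that 30% level; inactive = mean below 30% and not every replicate reaching it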;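 also: 0% = neutral control wells and 100% = L-leucinethiol positive control wells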
FGF22 binding: shifts melting point of recombinant human FGF22. Q9HCT0. activity (Tm shift, normalised), % at 9.99 µM. recombinant FGF22 thermal shift, SYPRO orange fluorescence; percent of sucrose octasulfate shift, DMSO zero. hit rate 1.5% among 340,000;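 active = mean Tm shift, scaled 0 neutral to 100 positive control, at about 1.3% or above, every replicate too, limit read from the data; inconclusive = no clear call, values can overlap the other calls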
Target sequence (Q9HCT0 whole entry, looked up): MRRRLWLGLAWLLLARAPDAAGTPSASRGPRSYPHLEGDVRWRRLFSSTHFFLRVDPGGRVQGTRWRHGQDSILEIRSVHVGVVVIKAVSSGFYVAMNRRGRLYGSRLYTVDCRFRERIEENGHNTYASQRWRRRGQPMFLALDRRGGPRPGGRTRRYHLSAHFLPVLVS
Active calls of the source: *; ! = a repeat was not active.

What do the screens show for `C[C@H]1CN([C@@H](C)CO)C(=O)CCCn2cc(nn2)CO[C@@H]1CN(C)C(=O)Nc1ccc(F)cc1`?
DENV2 CPE: 44*!; AF4-AF9 inh: 1; RAD52 inh: 5; ERAP1 HTS inh: -9; FGF22 binding: 0

What do the screens show for `O=C(C[C@H]1CC[C@H]2[C@@H](COC[C@H](O)CN2C(=O)c2cccnc2)O1)NCc1ccc(-c2ccccc2)cc1`?
DENV2 CPE: 22*; AF4-AF9 inh: -3; RAD52 inh: -28; ERAP1 HTS inh: 1; FGF22 binding: 0

How did Cc1nn(C)cc1NC(=O)C[C@H]1CC[C@@H]2[C@H](COc3ccc(NC(=O)C4CCOCC4)cc3C(=O)N2C)O1 do in these assays?
DENV2 CPE: 2; AF4-AF9 inh: 1; RAD52 inh: -8; ERAP1 HTS inh: -1; FGF22 binding: 0

How did C[C@H]1CCCCO[C@H](CN(C)C(=O)Nc2cccc3ccccc23)[C@@H](C)CN([C@@H](C)CO)C(=O)c2cc(N(C)C)ccc2O1 do in these assays?
DENV2 CPE: -5; AF4-AF9 inh: 23; RAD52 inh: 7; ERAP1 HTS inh: -3; FGF22 binding: -1

What do the screens show for `O=C(O)c1cc(=O)c2c(OCC(O)COc3cccc4oc(C(=O)O)cc(=O)c34)cccc2o1`?
DENV2 CPE: 26*; AF4-AF9 inh: -3; RAD52 inh: -8; ERAP1 HTS inh: 2; FGF22 binding: 0

What do the screens show for `O=C(c1ccc(F)cc1)N1CCCCN2[C@H](C1)[C@H](c1ccc(C#CC3(O)CCCC3)cc1)[C@@H]2CO`?
DENV2 CPE: 42*; AF4-AF9 inh: 0; RAD52 inh: -12; ERAP1 HTS inh: 1; FGF22 binding: 0

Results for CC1C(=NO)C(C)C(c2ccc(N(C)C)cc2)NC1c1ccc(N(C)C)cc1 (centres undefined) ?
DENV2 CPE: -2; AF4-AF9 inh: 43*; RAD52 inh: -4; ERAP1 HTS inh: 2; FGF22 binding: 0

What do the screens show for `CC(C)(C)N1CC(C(=O)O)CC1=O` (centres undefined)?
DENV2 CPE: 0; AF4-AF9 inh: -1; RAD52 inh: -7; ERAP1 HTS inh: 3; FGF22 binding: 43*

How did COc1ccc2c3c([nH]c2c1)[C@H](CO)N(S(C)(=O)=O)CC31CCN(Cc2cccc(F)c2)CC1 do in these assays?
DENV2 CPE: -33; AF4-AF9 inh: 36*

Results for CCOc1ccc(NC(=O)CSc2ncc(-c3ccc(F)cc3)n2Cc2ccco2)cc1 ?
DENV2 CPE: -3; AF4-AF9 inh: 39*; RAD52 inh: -15; ERAP1 HTS inh: 1; FGF22 binding: 41

What do the screens show for `O=C(Nc1nc2ccccc2n1CCN1CCOCC1)c1ccc(COc2ccccc2Br)o1`?
DENV2 CPE: 3; AF4-AF9 inh: 17; RAD52 inh: -50; ERAP1 HTS inh: 2; FGF22 binding: 43*

How did COc1ccc(CN(C)C[C@@H]2OCCCC[C@H](C)Oc3ccc(NC(=O)CCC(F)(F)F)cc3C(=O)N([C@H](C)CO)C[C@H]2C)cc1 do in these assays?
DENV2 CPE: 62*; AF4-AF9 inh: -1; RAD52 inh: 26; ERAP1 HTS inh: -1; FGF22 binding: 1

Results for C[C@H](CO)N1C[C@H](C)[C@@H](CN(C)C(=O)Nc2ccc3c(c2)OCO3)Oc2ccc(NC(=O)c3ccncc3)cc2CC1=O ?
DENV2 CPE: -4; AF4-AF9 inh: -2; RAD52 inh: 14; ERAP1 HTS inh: -2; FGF22 binding: 0

What do the screens show for `N/C(=N\OC(=O)c1ccco1)c1ccccn1`?
DENV2 CPE: 4; AF4-AF9 inh: -1; RAD52 inh: -18; ERAP1 HTS inh: 0; FGF22 binding: 43*

What do the screens show for `CN(C)CCCNC(=O)[C@H]1[C@H](CO)[C@H]2Cn3c(cccc3=O)[C@@H]1N2CC1CC1`?
DENV2 CPE: -1; AF4-AF9 inh: -1; RAD52 inh: 11; ERAP1 HTS inh: 0; FGF22 binding: 0

Results for CC(C)NC(=O)Nc1ccc2c(c1)CC(=O)N([C@@H](C)CO)C[C@@H](C)[C@@H](CN(C)C(=O)Nc1ccc(F)cc1)O2 ?
DENV2 CPE: -2; AF4-AF9 inh: -10; RAD52 inh: 10; ERAP1 HTS inh: -3; FGF22 binding: 0

Results for CO[C@H](CN(C)Cc1cc(F)ccc1F)[C@H](C)CN(C(=O)Nc1ccc(F)cc1)[C@H](C)CO ?
DENV2 CPE: 1; AF4-AF9 inh: 1; RAD52 inh: 4; ERAP1 HTS inh: 0; FGF22 binding: 0

How did C[C@H](CO)N1C[C@H](C)[C@H](CN(C)Cc2cncnc2)Oc2cc(C3=CCCCC3)ccc2S1(=O)=O do in these assays?
DENV2 CPE: 30*; AF4-AF9 inh: 4; RAD52 inh: 13; ERAP1 HTS inh: 0; FGF22 binding: 0

What do the screens show for `O=C(C[C@@H]1CC[C@@H]2[C@H](COC[C@H](O)CN2S(=O)(=O)c2cccc(Cl)c2)O1)NC1CCCC1`?
DENV2 CPE: -10; AF4-AF9 inh: 8; RAD52 inh: 19; ERAP1 HTS inh: -1; FGF22 binding: 0

How did Cc1noc(C)c1S(=O)(=O)Nc1ccc2c(c1)CC(=O)N([C@@H](C)CO)C[C@H](C)[C@H](CN(C)S(=O)(=O)c1c(C)noc1C)O2 do in these assays?
DENV2 CPE: 14; AF4-AF9 inh: -2; RAD52 inh: 11; ERAP1 HTS inh: -2; FGF22 binding: 0

How did CC(C)C(NC(=O)OCc1ccccc1)C(=O)OCC(=O)NC1CC1 (centres undefined) do in these assays?
DENV2 CPE: 15; AF4-AF9 inh: -1; RAD52 inh: -4; ERAP1 HTS inh: -6; FGF22 binding: 0

How did COC(=O)c1ccccc1NC(=O)COC(=O)[C@H](C)NC(N)=O do in these assays?
DENV2 CPE: 1; AF4-AF9 inh: 11; RAD52 inh: -5; ERAP1 HTS inh: -4; FGF22 binding: 44*

What do the screens show for `COC(=O)C[C@@H]1CC[C@@H]2[C@H](COC[C@@H](O)CN2C(=O)Nc2ccccc2OC)O1`?
DENV2 CPE: 1; AF4-AF9 inh: -3; RAD52 inh: -14; ERAP1 HTS inh: 0; FGF22 binding: 0

How did CN1C(=O)c2cc(NC(=O)c3cnccn3)ccc2OC[C@H]2O[C@H](CC(=O)NCC3CC3)CC[C@H]21 do in these assays?
DENV2 CPE: 14; AF4-AF9 inh: -3; RAD52 inh: -12; ERAP1 HTS inh: -4

Results for CC1(C(=O)NCc2cc(F)cc(C(F)(F)F)c2)C=CC2(CCCCC2)N1C(=O)c1ccccc1 (centres undefined) ?
DENV2 CPE: 100*; AF4-AF9 inh: -4; RAD52 inh: -12; ERAP1 HTS inh: -3; FGF22 binding: 0

Results for CNC(=O)/C(C#N)=C/c1ccc(-c2ccccc2[N+](=O)[O-])o1 ?
DENV2 CPE: 4; AF4-AF9 inh: 0; RAD52 inh: -19; ERAP1 HTS inh: -4; FGF22 binding: 42

What do the screens show for `COc1ccc2c3c(n(C)c2c1)[C@H](CO)N(CC1CCOCC1)CC31CN(C(=O)Nc2ccccc2)C1`?
DENV2 CPE: -2; AF4-AF9 inh: 1; RAD52 inh: -38; ERAP1 HTS inh: 1; FGF22 binding: 0

Results for C/C=C/c1ccc([C@H]2[C@@H](CO)N(C(=O)C3CCC3)[C@H]2CNC(=O)NC(C)C)cc1 ?
DENV2 CPE: -13

How did C#Cc1ccc([C@@H]2C=C(C(=O)NCc3nc4ccccc4[nH]3)O[C@H](OCC)[C@H]2CCCO)cc1 do in these assays?
DENV2 CPE: 22*!; AF4-AF9 inh: -8; RAD52 inh: -1; ERAP1 HTS inh: -4; FGF22 binding: 0

What do the screens show for `CCOc1ccc(C(C(=O)NCC2CCCO2)N(C(=O)c2snc(C(N)=O)c2N)c2ccc3c(c2)OCCO3)cc1` (centres undefined)?
DENV2 CPE: -5; AF4-AF9 inh: 27*; RAD52 inh: -3; ERAP1 HTS inh: 4; FGF22 binding: 0

How did CCCN1[C@@H]2Cn3c(ccc(-c4ccccc4)c3=O)[C@H]1[C@@H](C(=O)NCCc1cn(C)cn1)[C@@H]2CO do in these assays?
DENV2 CPE: -1; AF4-AF9 inh: 2; RAD52 inh: -9; ERAP1 HTS inh: 1; FGF22 binding: 0

Source: PubChem BioAssay
